# Source: PubChem BioAssay (Tox21)
# Values without a mark were called inactive. Results filed as inconclusive are left out. Entries that show only a call come without a potency. Activity calls are given as the source filed them. Unless noted, the call rests on the fitted dose curve; in most records, active means well fitted curve in the direction sought with a large enough effect in the repeat runs; inconclusive means weak or mixed curves; inactive means no such curve, though single readings can be large; an effect the other way counts as inactive or inconclusive.
# Columns and labels:
# [1] = qHTS RealTime-Glo MT Cell Viability Assay in HepG2 cells - 16 hour (AID 1224885); further: nearly all actives have a fitted effect of over 50% in size
# In short: (§1)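 Cells + NanoLuc/prosubstrate dispensed (600 cells/well) → 5 h at 37 C/5% CO2 → compounds in DMSO transferred → 40 h incubation at 37 C, luminescence read at 0, 8, 16, 24, 32, 40 h.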
# [2] = qHTS RealTime-Glo MT Cell Viability Assay in HEK293 cells - 24 hour (AID 1224886); further: top concentration of the series differs between compounds; nearly all actives have a fitted effect of over 50% in size
# In short: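 Tox21 10K qHTS, HEK293, 600 cells/well, RealTime-Glo reagent co-dispensed with cells; 5 h preincubation, compound by pintool, 37 C, luminescence at 0–40 h.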
# [3] = qHTS RealTime-Glo MT Cell Viability Assay in HEK293 cells - 8 hour (AID 1224887); further: top concentration of the series differs between compounds; nearly all actives have a fitted effect of over 50% in size
# In short: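 600 cells/well were plated with the nonlytic NanoLuc/prosubstrate reagent, pre-incubated 5 h, then given 23 nL of compound in DMSO. Incubation at 37 C for 40 h, with luminescence from viable-cell-reduced substrate read repeatedly from 0 h.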
# [4] = A CellTox Green Cytotoxicity Assay to monitor cytotoxicity in HEK293 cells - 16 hour (AID 1224888); further: nearly all actives have a fitted effect of over 35% in size
# In short: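 HEK293 cells, 600/well, were preincubated 5 hours and then exposed to compounds at 37 C for up to 40 hours. A cell-impermeant cyanine dye staining dead-cell DNA was read by fluorescence at 0, 8, 16, 24, 32 and 40 h time points.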
# [5] = qHTS RealTime-Glo MT Cell Viability Assay in HepG2 cells - 0 hour (AID 1224889); further: nearly all actives have a fitted effect of over 50% in size
# In short: as §1
# [6] = A CellTox Green Cytotoxicity Assay to monitor cytotoxicity in HepG2 cells - 8 hour (AID 1224890); further: nearly all actives have a fitted effect of over 45% in size
# In short: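 HepG2 cells, 600/well, preincubated 5 h with CellTox Green dye, then exposed to Tox21 compounds in DMSO at 37 C for up to 40 h. Dead-cell DNA fluorescence read at the indicated time point.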
# [7] = qHTS assay to identify small molecule antagonists of the estrogen receptor alpha (ER-alpha) signaling pathway using the BG1 cell line in the presence of 0.1 nM 17-beta-estradiol - cell viability counter screen (AID 1259241); further: nearly all actives have a fitted effect of over 40% in size
# In short: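 Viability in VM7Luc4E2 cells after 22 hr compound exposure under 0.1 nM 17beta-estradiol stimulation, by CellTiter-Fluor.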
# [8] = qHTS assay to identify small molecule antagonists of the androgen receptor (AR) signaling pathway using the MDA cell line in the presence of 0.5 nM R1881 - cell viability counter screen (AID 1259242); further: nearly all actives have a fitted effect of over 45% in size
# In short: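 MDA-kb2 cells (MMTV-luciferase, AR/GR responsive) were treated with compounds plus 0.5 nM R1881 (final) for 16 hr at 37C, 0% CO2. Viability was then read in the same wells as live-cell protease fluorescence (CellTiter-Fluor, 30 min).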
# [9] = biological target: Androgen receptor (Homo sapiens) (UniProt P10275); assay: qHTS assay to identify small molecule antagonists of the androgen receptor (AR) signaling pathway using the MDA cell line in the presence of 0.5 nM R1881 (AID 1259243); further: nearly all actives have a fitted effect of over 50% in size
# In short: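 MDA-kb2 cells (MMTV-luciferase, responsive to AR and GR) at 3,000/well, rested 5 h at 37C, 0% CO2, then given compounds plus 0.5 nM R1881 (final) for 16 hr. Luciferase read with ONE-Glo after 30 min at room temperature.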
# [10] = biological target: Estrogen receptor (Homo sapiens) (UniProt P03372); assay: qHTS assay to identify small molecule antagonists of the estrogen receptor alpha (ER-alpha) signaling pathway using the BG1 cell line in the presence of 0.1 nM 17-beta-estradiol (AID 1259244); further: nearly all actives have a fitted effect of over 50% in size
# In short: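 VM7Luc4E2 cells (endogenous full-length ER-alpha, 4×ERE-luciferase), kept 5 days in phenol red-free, charcoal-stripped FBS medium; 4,000 cells/well. Compounds added with 0.1 nM (final) 17beta-estradiol, 22 hr at 37C; luminescence read with ONE-Glo after 30 min.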
# [11] = qHTS assay to identify small molecule HDAC inhibitors (AID 1259364); further: top concentration of the series differs between compounds; nearly all actives have a fitted effect of over 45% in size
# In short: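 Wild-type HCT-116 cells, plated overnight at 37 C, exposed to compounds 2 hr at 37 C; luminogenic HDAC-Glo substrate then added 30 min at room temperature. Luminescence reports relative endogenous class I/II HDAC activity.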
# [12] = qHTS assay to identify small molecule HDAC inhibitors - cell viability counter screen (AID 1259365)
# In short: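 Cytotoxicity was gauged in wild-type HCT-116 cells after a brief 2hr treatment with DMSO-dissolved compounds at 37C and 5% CO2, using CellTiter-Glo luminescence developed for 30min at room temperature.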
# [13] = qHTS assay to identify small molecule agonists of the sonic hedgehog signaling (Shh) pathway - cell viability counter screen (AID 1259366); further: nearly all actives have a fitted effect of over 50% in size
# In short: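 Stable Gli1-Luc NIH/3T3 clone, 2,000 cells/well. Compound exposure 24hr at 37C. Read-out: CellTiter-Fluor fluorescence.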
# [14] = qHTS assay to identify small molecule antagonists of the sonic hedgehog signaling (Shh) pathway - cell viability counter screen (AID 1259367); further: nearly all actives have a fitted effect of over 55% in size
# In short: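 NIH/3T3-derived Gli1-Luc reporter cells (2,000 per well) rested 4 hr at 37 C, then received DMSO compounds plus conditioned medium. After 23 hr of treatment, CellTiter-Fluor was added for 1 hr at 37C and fluorescence read.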
# [15] = qHTS assay to identify small molecule antagonists of the sonic hedgehog signaling (Shh) pathway (AID 1259369; calls by dose curve; further: nearly all actives have a fitted effect of over 45% in size)
# In short: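 NIH/3T3-derived Gli1-Luc reporter cells plated 4 h, dosed with compound, then stimulated with conditioned medium for 24 h at 37 C. Firefly luciferase luminescence read after 30 min with detection reagent at room temperature.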
# [16] = biological target: Estrogen receptor beta (Homo sapiens) (UniProt Q92731); assay: qHTS assay to identify small molecule antagonists of the estrogen receptor beta (ER-beta) signaling pathway (AID 1259378; active means well fitted inhibition curve with a large enough effect in the signal ratio in the repeat runs, not every such curve was filed as active; the % refers to the signal ratio; further: potency means the concentration at half of the fitted maximal effect)
# In short: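 ER-beta-UAS-bla HEK293T (GripTite) cells in 2% charcoal-stripped FBS medium were preincubated 6 hr at 37C, dosed with compound, then stimulated with 1 nM E2 (final) for 16 hr; beta-lactamase reporter read by B/G FRET fluorescence after 2 hr substrate loading.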
# [17] = qHTS assay to identify small molecule agonists of the sonic hedgehog signaling (Shh) pathway (AID 1259368; calls by dose curve;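 further: NIH/3T3-derived 3T3Gli1-Luc cells carrying a stable Gli1-driven firefly luciferase reporter; series mostly up to about 92 µM; nearly all actives have a fitted effect of over 15% in size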)
# In short: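 NIH/3T3-derived 3T3Gli1-Luc cells with stably integrated Gli1-driven firefly luciferase, 2,000 cells/well, compounds added after 4 hr. Incubated 24 hr at 37C, 5% CO2; luminescence read after 30 min with luciferase reagent at room temperature.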
# [18] = qHTS assay to identify small molecule agonists of the androgen receptor (AR) signaling pathway in the presence of an antagonist - cell viability counter screen (AID 1259379);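 further: MDA-kb2 human breast cancer cells carrying an MMTV luciferase reporter; series mostly up to about 92 µM; nearly all actives have a fitted effect of over 25% in size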
# In short: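 MDA-kb2 cells (MMTV-luciferase, AR/GR), 3,000/well, 5 h attachment, then 3.0 µM nilutamide (final) and compounds at 15 concentrations. Viability by CellTiter-Fluor fluorescence after 16 h at 37 °C, 0% CO2, in the reporter wells.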
# [19] = biological target: Estrogen receptor beta (Homo sapiens) (UniProt Q92731); assay: qHTS assay to identify small molecule agonists of the estrogen receptor beta (ER-beta) signaling pathway (AID 1259377; active means well fitted activation curve with a large enough effect in the signal ratio in the repeat runs, not every such curve was filed as active; the % refers to the signal ratio)
# In short: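 Measured by fluorescence intensity from a B/G FRET beta-lactamase substrate (2 h, room temperature) in ER-beta-UAS-bla HEK293T cells treated with DMSO-dissolved compounds for 16 hr at 37C and 5% CO2.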
# Estrogen receptor beta (Homo sapiens), sequence (Q92731 whole entry, looked up): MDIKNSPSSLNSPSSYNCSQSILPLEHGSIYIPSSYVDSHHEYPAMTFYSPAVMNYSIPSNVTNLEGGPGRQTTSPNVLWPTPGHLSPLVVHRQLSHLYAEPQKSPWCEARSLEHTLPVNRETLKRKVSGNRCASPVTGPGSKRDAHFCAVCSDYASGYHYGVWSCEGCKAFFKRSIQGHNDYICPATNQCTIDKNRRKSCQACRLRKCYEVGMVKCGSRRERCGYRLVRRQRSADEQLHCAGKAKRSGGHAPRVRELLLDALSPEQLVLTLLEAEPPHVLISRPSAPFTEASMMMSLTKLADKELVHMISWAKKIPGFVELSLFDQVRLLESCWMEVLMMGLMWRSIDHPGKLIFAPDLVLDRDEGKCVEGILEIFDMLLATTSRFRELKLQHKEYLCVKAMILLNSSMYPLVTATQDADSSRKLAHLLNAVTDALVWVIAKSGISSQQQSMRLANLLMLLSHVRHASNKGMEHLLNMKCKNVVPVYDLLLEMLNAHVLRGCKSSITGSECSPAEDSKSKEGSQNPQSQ
# Estrogen receptor (Homo sapiens), sequence (P03372 whole entry, looked up): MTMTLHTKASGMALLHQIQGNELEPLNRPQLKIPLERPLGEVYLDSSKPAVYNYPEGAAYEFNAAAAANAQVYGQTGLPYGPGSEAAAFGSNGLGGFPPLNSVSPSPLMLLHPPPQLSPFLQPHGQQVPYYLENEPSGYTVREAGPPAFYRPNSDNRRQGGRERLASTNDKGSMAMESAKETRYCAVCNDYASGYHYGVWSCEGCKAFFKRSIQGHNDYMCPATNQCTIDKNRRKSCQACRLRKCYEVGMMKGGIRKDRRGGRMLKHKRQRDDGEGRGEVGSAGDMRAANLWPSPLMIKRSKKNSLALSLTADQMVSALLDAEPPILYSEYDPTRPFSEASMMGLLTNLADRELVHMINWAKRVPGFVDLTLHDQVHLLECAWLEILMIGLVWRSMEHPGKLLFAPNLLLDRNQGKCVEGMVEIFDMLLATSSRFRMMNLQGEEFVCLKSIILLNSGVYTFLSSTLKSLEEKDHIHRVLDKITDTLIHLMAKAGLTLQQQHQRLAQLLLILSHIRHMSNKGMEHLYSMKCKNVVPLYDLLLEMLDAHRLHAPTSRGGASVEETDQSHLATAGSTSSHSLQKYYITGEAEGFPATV
# Androgen receptor (Homo sapiens), sequence (P10275 whole entry, looked up): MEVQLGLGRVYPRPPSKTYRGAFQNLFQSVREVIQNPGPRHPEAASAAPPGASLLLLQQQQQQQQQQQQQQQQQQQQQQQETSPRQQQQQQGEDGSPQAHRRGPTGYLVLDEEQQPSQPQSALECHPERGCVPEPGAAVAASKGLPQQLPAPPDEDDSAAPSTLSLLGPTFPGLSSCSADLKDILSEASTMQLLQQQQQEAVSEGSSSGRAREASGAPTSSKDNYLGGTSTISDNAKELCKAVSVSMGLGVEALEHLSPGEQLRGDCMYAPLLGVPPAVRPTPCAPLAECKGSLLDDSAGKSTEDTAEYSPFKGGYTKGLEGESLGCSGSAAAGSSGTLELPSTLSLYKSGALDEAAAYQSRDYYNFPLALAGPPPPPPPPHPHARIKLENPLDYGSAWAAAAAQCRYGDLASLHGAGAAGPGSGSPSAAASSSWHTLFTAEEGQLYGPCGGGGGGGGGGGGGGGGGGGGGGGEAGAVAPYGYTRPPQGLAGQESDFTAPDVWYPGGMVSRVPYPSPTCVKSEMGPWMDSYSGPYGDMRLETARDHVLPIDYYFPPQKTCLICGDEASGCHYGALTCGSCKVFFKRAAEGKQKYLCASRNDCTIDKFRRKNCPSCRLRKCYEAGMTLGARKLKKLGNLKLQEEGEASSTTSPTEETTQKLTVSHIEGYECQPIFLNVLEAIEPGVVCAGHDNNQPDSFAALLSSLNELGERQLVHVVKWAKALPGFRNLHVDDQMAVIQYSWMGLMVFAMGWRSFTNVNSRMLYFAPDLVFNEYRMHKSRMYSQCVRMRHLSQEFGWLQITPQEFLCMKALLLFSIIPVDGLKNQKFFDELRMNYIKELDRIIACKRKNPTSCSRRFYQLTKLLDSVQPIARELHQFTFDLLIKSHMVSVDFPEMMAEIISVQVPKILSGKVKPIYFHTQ
smiles,measurement,setting,value
CCc1cccc(C)c1N(C(=O)CS(=O)(=O)O)C(C)COC (configuration not stated),Potency,[1],inactive
same,Potency,[2],inactive
same,Potency,[3],inactive
same,Potency,[4],inactive
same,Potency,[5],inactive
same,Potency,[6],inactive
same,Potency,[7],inactive
same,Potency,[8],inactive
same,Potency,[9],inactive
same,Potency,[10],inactive
same,Potency,[11],inactive
same,Potency,[12],inactive
same,Potency,[13],inactive
same,Potency,[14],inactive
same,Potency,[15],inactive
same,Potency,[16],inactive
CCc1c(C)cc(N)c(CC)c1N,Potency,[1],inactive
same,Potency,[2],inactive
same,Potency,[3],inactive
same,Potency,[4],inactive
same,Potency,[5],inactive
same,Potency,[6],inactive
same,Potency,[7],inactive
same,Potency,[8],inactive
same,Potency,[9],inactive
same,Potency,[10],inactive
same,Potency,[11],inactive
same,Potency,[12],inactive
same,Potency,[13],inactive
same,Potency,[14],inactive
same,Potency,[17],inactive
same,Potency,[15],inactive
same,Potency,[16],inactive
same,Potency,[18],inactive
O=C(O)CN(CCCN(CC(=O)O)CC(=O)O)CC(=O)O,"activity change, negative = cytotoxic",[1],-11.5% [at 15.8 µM]
same,"activity change, negative = cytotoxicity",[2],-9.03% [at 15.8 µM]
same,"activity change, negative = cytotoxicity",[3],-4.97% [at 15.8 µM]
same,activity change,[4],"0.612% [at 15.8 µM, active compounds read high]"
same,"activity change, negative = cytotoxicity",[5],-28.3% [at 15.8 µM]
same,cytotoxicity increase,[6],-1.45% [at 15.8 µM]
same,"activity change, negative = cytotoxicity",[7],0.536% [at 19 µM]
same,"viability change, negative = cytotoxic",[8],0.128% [at 19 µM]
same,"activity, negative = inhibition",[9],1.14% [at 19 µM]
same,"activity change, negative = inhibition",[10],-0.399% [at 19 µM]
same,"activity change, negative = inhibition",[11],1.25% [at 19 µM]
same,"activity change, negative = cytotoxicity",[12],-1.94% [at 19 µM]
same,"viability change, negative = cytotoxic",[13],-10.7% [at 19 µM]
same,"viability change, negative = cytotoxic",[14],-4.5% [at 19 µM]
same,activity change,[17],"-1.26% [at 18.9 µM, active compounds read high]"
same,activation,[19],-3.28% [at 19 µM]
same,Potency,[16],2310 nM (active)
same,"activity change, negative = cytotoxicity",[18],-2.17% [at 19 µM]
